Hits are enriched below; roughly 7.7% of the tested compounds scored in any of these assays.
FBPA Giardia inh: inhibitors of Giardia lamblia fructose-1,6-bisphosphate aldolase; actives 0.71% (n = 290,000); AID 2451; Potency, µM (highest dose often 59.6 µM), without a hit: at the highest dose activity, negative = inhibition, hits mostly inhibitors; A8B2U2; purified Giardia FBPA; also: potency is read from the fitted curve at half-maximal effect; nearly all actives have a fitted effect of over 55% in size
Target sequence (A8B2U2 whole entry, looked up): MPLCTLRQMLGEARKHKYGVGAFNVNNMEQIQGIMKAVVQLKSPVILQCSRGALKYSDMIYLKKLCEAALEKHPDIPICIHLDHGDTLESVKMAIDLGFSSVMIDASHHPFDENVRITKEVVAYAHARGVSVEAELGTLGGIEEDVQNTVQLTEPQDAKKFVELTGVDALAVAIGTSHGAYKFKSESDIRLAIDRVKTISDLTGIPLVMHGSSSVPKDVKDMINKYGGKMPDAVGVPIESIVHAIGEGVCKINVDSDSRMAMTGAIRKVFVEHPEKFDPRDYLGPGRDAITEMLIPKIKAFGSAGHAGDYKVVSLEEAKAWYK
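40 nM FBPA preincubated 10 min at RT with compound (up to 57.5 uM final), then substrate plus GAPDH/TPI/NAD/arsenate coupling and diaphorase/resazurin added. Fluorescence read after 20 min at RT, 525/598 nm.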
HCMV antiviral: blocks human cytomegalovirus replication. actives 4.5% (n = 410,000). HFF cells, HCMV-luciferase reporter, 72 h; hits give low values. activity change, negative = inhibition, % at 57.5 µM; in the data active = activity change below about -60%; inconclusive = no clear call, values can overlap the other calls; inactive = above about -39%
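Two-dose cell screen: HFF monolayers treated with compounds and infected with luciferase-expressing HCMV at 1 PFU/cell, 72 h at 37C, then lysed for luciferase measurement.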
FMDV inh: foot and mouth disease virus antiviral activity. FMDV antiviral cell-based qHTS. Potency, µM (highest dose often 57.9 µM), for inactives: top-dose activity change, negative = inhibition, actives largely listed as inhibitors. actives 1.2% (n = 410,000); calls by dose curve; tested in HEK293T cells; also: read-out not given here; potency is read from the fitted curve at half-maximal effect; nearly all actives have a fitted effect of over 45% in size
RE007 growth inh: less growth of the S. pombe RE007 Vpr strain | S. pombe RE007 Vpr strain, BacTiter-Glo ATP luminescence, 24 h | Potency, µM (top dose mostly 92.2 µM), inactives show at the top dose activity change, negative = less growth, actives largely listed as inhibitors | actives 0.21% (n = 360,000) | AID 651644; active = well fitted falling curve with a large enough effect; inconclusive = small, poorly fitted or top-dose-only effect; inactive = no such curve, though single readings can be large or run the other way; also: potency is read from the fitted curve at half-maximal effect; nearly all actives have a fitted effect of over 50% in size
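Fission yeast RE007 carrying one integrated HIV-1 vpr copy, seeded at OD 0.01 in PMG+AL medium with 23 nL pinned compound. Grown 24 h at 30 degrees; viability read by BacTiter-Glo luminescence after 5 min.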
Tb PYK inh: T. brucei pyruvate kinase inhibition; AID 624173; Potency, µM (doses to about 76.8 µM), for the others: at the top dose activity, negative = inhibition, actives largely listed as inhibitors; actives 0.12% (n = 410,000); TbPYK enzyme, Kinase-Glo Plus ATP luminescence, 45 min; Q57TT1; also: potency is read from the fitted curve at half-maximal effect; nearly all actives have a fitted effect of over 50% in size
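Luminescent Kinase-Glo Plus end-point after 45 min room-temperature reaction of T. brucei pyruvate kinase started with 130 uM ADP (final). Buffer TEA 50 mM pH 7.2 with KCl, MgCl2, BSA, Tween-20; titration-based qHTS with fitted concentration-effect curves.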
Sm TGR block: inhibitors of Schistosoma mansoni thioredoxin glutathione reductase; Q962Y6; purified TGR, DTNB reduction, TNB absorbance 405 nm; Potency, µM (doses to about 114 µM), inactives show at the highest dose activity change, negative = inhibition, most hits filed as inhibitors; actives 3% (n = 360,000); AID 485364; also: potency is read from the fitted curve at half-maximal effect; nearly all actives have a fitted effect of over 60% in size
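Kinetic colorimetric format: TGR-catalysed, NADPH-driven DTNB reduction monitored via TNB absorbance. Enzyme dispensed at 20 nM; compound exposure 15 min at room temperature before reaction start.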
* marks the source's active call; other numbers are inactive results; ? = inconclusive; · = not tested or not shown; [ ] = remark or other dose. Unless noted, calls follow the shape of the dose curve; as a rule, active = well fitted curve in the direction sought with a large enough effect; inconclusive = small, poorly fitted or top-dose-only effect, or another doubt; inactive = no such curve, though single readings can be large; an effect the other way counts as inactive or inconclusive. % is scaled to controls: 0 for no effect and ±100 for the full control effect.

SMILES	FBPA Giardia inh	HCMV antiviral	FMDV inh	RE007 growth inh	Tb PYK inh	Sm TGR block
COc1ccc([C@@H]2C[C@H]3CN(Cc4ccccc4OC)C(=O)[C@]34CCCN24)cc1C	1%	36	30%	6%	2%	13%
NCCC[C@@H](CC(=O)N[C@@H]1CCNC[C@H]1C(=O)N[C@H](CC(=O)N[C@@H](CCC(=O)O)CC(=O)O)Cc1c[nH]c2ccccc12)NC(=O)C[C@H](CO)NC(=O)[C@@H]1CNCC[C@H]1N	-21%	·	·	·	·	·
O=C(Cc1sc(-c2ccccc2Cl)nc1-c1ccccc1)Nc1ccccc1	4%	-90*	?	15%	3%	0%
O=c1cc(COc2ccccc2Cl)nc2scc(-c3ccccc3)n12	·	-88*	-14%	·	0%	9%
CC(C)c1ccc(Nc2c(-c3ccccn3)nc3ccccn23)cc1	·	-87*	?	·	0%	-4%
COC(=O)/C=C1/S/C(=N/NC(=O)c2ccccc2OC)NC1=O	·	42	15%	16%	-15%	?
COCc1cc(C)nc2sc3c(c12)NC(c1ccccc1C(=O)O)N(c1cccc(C(F)(F)F)c1)C3=O (stereo not given)	·	-27	30%	·	4%	0%
CN1CCN(c2ccccc2NC(=O)c2ccc(N3CCCC3)c([N+](=O)[O-])c2)CC1	-3%	-18	?	0%	1%	1%
C=CCSC1=N/C(=C\c2ccc(C)o2)C(=O)S1	-23%	4	-9%	?	-4%	40µM*
Cc1ccc(C)c(N2CCN(C(=O)C3CCN(S(=O)(=O)c4cccc5nsnc45)CC3)CC2)c1	-5%	-40	22µM*	0%	5%	11%
Cc1ccc(-n2c(-c3ccc(Br)cc3)n[nH]c2=S)c(C)c1	·	-9	-3%	11%	?	·
CCCNC(=O)c1c(N)n(Cc2ccco2)c2nc3ccccc3nc12	-1%	·	?	-18%	-4%	-7%
COc1ccc2nc(NC(=O)C3CCN(S(=O)(=O)c4cccs4)CC3)sc2c1	-3%	-97*	14µM*	-8%	0%	-1%
Cc1cc(C)c2[nH]c(=O)c(C(c3nnnn3C(C)(C)C)N3CCN(C(=O)c4ccco4)CC3)cc2c1 (stereo not given)	0%	·	·	9%	?	79µM*
CCOC(=O)c1cc(-c2ccccc2)nn1CCC#N	1%	6	2%	12%	1%	9%
CSc1cccc(NC(=O)c2ccc(CN3CCc4ccccc4C3)cc2)c1	?	-61*	?	-2%	5%	-9%
COCCCNC(=O)c1c(N)n(Cc2ccco2)c2nc3ccccc3nc12	?	19	?	-7%	-9%	4µM*
CCC(OC(=O)CC1Sc2ccccc2NC1=O)C(=O)NCC1CCCO1 (stereo not given)	1%	30	·	12%	-13%	25µM*
NC(N)=N/N=C/c1ccc(N(c2ccccc2)c2ccccc2)cc1	-8%	-98*	32µM*	·	-4%	0%
Cc1[nH]c2ccccc2c1C(=O)CN1CCN(C2CCCCC2)CC1	-1%	·	·	·	·	40µM*
COc1ccc(C2C=C(c3cccs3)Nc3nc(CCCO)nn32)cc1 (stereo not given)	-22%	·	·	·	·	40µM*
Cn1c(=O)oc2cc(S(=O)(=O)Nc3ccccc3)ccc21	17%	-39	-4%	5%	0%	8%
Cc1ccn2c(Nc3ccccc3)c(-c3ccccn3)nc2c1	-27%	0	-26%	-16%	2%	-1%
Cc1ccc(N2CCN(C(=O)CCc3c(C)nc4ncnn4c3C)CC2)c(C)c1	·	-14	?	·	2%	9%
CCN(CC)S(=O)(=O)c1nnc(NC(=O)c2ccc(Br)cc2)s1	·	-2	-26%	·	-3%	3%
SMILES	FBPA Giardia inh	HCMV antiviral	FMDV inh	RE007 growth inh	Tb PYK inh	Sm TGR block
Cc1nc2ccccn2c1C(=O)NCc1ccc2c(c1)OCO2	2%	-61*	·	5%	-3%	-35%
COc1ccc(CN2C(=O)/C(=C/c3ccc(-c4ccc(Cl)c(C(=O)O)c4)o3)SC2=S)cc1	0%	·	·	·	·	?
COc1ccccc1OC(C)C(=O)N1CCN(CCc2ccccn2)CC1 (stereo not given)	·	12	2%	·	0%	1%
C[C@H]1CN(S(=O)(=O)C(C)(C)C)[C@@H](CCO)/C1=C\c1ccccc1	·	11	·	·	·	·
CCOCCCn1c(=N)c(C(=O)NC2CCCCC2)cc2c(=O)n3ccccc3nc21	·	-8	-13%	·	1%	-2%
Cn1c(=O)c2[nH]c(N=NNc3ccccc3F)nc2n(C)c1=O	?	16	34%	0%	5%	40µM*
CCN(CC)S(=O)(=O)c1ccc(S(=O)(=O)N2CCC(C(=O)NC3CCN(Cc4ccccc4)CC3)CC2)cc1	1%	·	-5%	-5%	2%	?
Cc1ccc(CN(C(=O)COc2cccc([N+](=O)[O-])c2)c2ccccn2)o1	·	?	-10%	·	-16%	50µM*
O=c1[nH]c2ccccc2c(O)c1O	4µM*	?	-27%	-4%	?	?
O=C1/C(=C/c2ccncc2)SC(=S)N1Cc1ccccc1	-17%	-73*	?	-6%	-8%	-11%
Oc1ccc(Cl)cc1-c1cc(-c2cccc(Br)c2)n[nH]1	5%	-93*	6%	-14%	-5%	-2%
O=C1c2ccccc2C(=O)C1c1ccc(F)cc1	·	·	·	·	-3%	·
CCOc1ccc(N=CC2=C(O)CC(c3ccco3)CC2=O)cc1 (stereo not given)	3%	13	1%	-2%	-2%	-12%
COc1ccc(OC)c(C2SCCN2S(=O)(=O)c2cccc(C(F)(F)F)c2)c1 (stereo not given)	-1%	-61*	·	3%	-7%	10%
CC1CCN(C(=O)CN2c3ccc(Br)cc3-c3ccccc3S2(=O)=O)CC1	·	27	0%	·	1%	3%
CC1CCCC(=O)CCC/C=C/c2cc(O)cc(O)c2C(=O)O1 (stereo not given)	0%	·	-21%	·	·	·
CN1CCN(C(=O)c2cc3cc(F)ccc3[nH]2)CC1	6%	93	21%	-11%	-8%	11%

Screens (PubChem BioAssay)
